# According to PubChem BioAssay (NCI):
# Compounds without any hit were thinned out: in the full panel of roughly 83,000, 20% have a hit.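 Single-concentration screen, 48 h exposure, 96-well plates. Endpoint: percent growth. Below 10 = active.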 Calls of active or inactive are those of the source.
# Tested on: OVCAR-4 ovarian
# Test: NCI-60 one-dose screen, 48 h (100 = growth as untreated, 0 = no growth, -100 = all killed)
# Conditions: 10 µM unless noted
row,SMILES,growth
1,O=S(=O)(c1ccc(NCSc2nc3ccccc3s2)cc1)c1ccc(NCSc2nc3ccccc3s2)cc1,117% (inactive)
2,COc1cc(/C=C2\CN(S(=O)(=O)c3ccc(C)cc3)C/C(=C\c3cc(CN4CCCC4)c(O)c(OC)c3)C2=O)cc(CN2CCCC2)c1O,12.1% (inactive)
3,Cc1cccc(CN(Nc2ccccc2)c2ccccc2)n1,109% (inactive)
4,O=C(NS(=O)(=O)c1ccccc1)n1cc(-c2ccncc2)c(-c2cc(O)cc(Cl)c2)n1,92.2% (inactive)
5,CCCCN(CCC#N)C(N)=O,122% (inactive)
6,CCOC(=O)/C(=C/c1ccc([N+](=O)[O-])cc1)C(=O)c1ccccc1,76% (inactive)
7,N#Cc1c(-c2ccc(F)cc2)cc(-c2cccc(Cl)c2)[nH]c1=O,28% (inactive)
8,O=C(Nc1cccc(Cn2c(=O)[nH]c3ccc(Oc4ncccn4)cc3c2=O)c1)c1cccc(Cl)c1,30.5% (inactive)
9,O=C1c2c(c3c4cccnc4[nH]c3c3ccc4ccccc4c23)C(=O)N1O,53.8% (inactive)
10,COC(=O)c1nc(-c2ccccc2)oc1S(=O)(=O)N1CCN(c2ccc(OC)cc2)CC1,88.7% (inactive)
11,O=C1c2ccccc2-c2c1c1ccncc1c(=O)n2CCCn1ccnc1,72.7% (inactive)
12,COc1cc(-c2c(-c3ccccc3)c[nH]c2C(=O)NCCCO)c(OC)c2c1OCO2,107% (inactive)
13,C=C(C)Cn1c(SCC(=O)c2cccs2)nc2sc3c(c2c1=O)CCCC3,73.4% (inactive)
14,CNC1=C([N+](=O)[O-])C(c2ccc(OC)cc2)C(C#N)=C(c2ccc[nH]2)O1 (centres undefined),92.8% (inactive)
